MITF TRPM1 HTS: activators of MITF-driven TRPM1 promoter reporter, primary screen, cell-based, SK-MEL-5, luciferase, single point; activation, % at 12.5 µM; SK-MEL-5 TRPM1-promoter luciferase, 24 h; % of positive control, neutral wells = 0; actives 0.75% (n = 300,000);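 active = mean activation of at least 80% with every replicate also reaching 80%; inconclusive = mean reaches 80% but some replicate falls short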;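 also: 0% = neutral control wells and 100% = parthenolide positive control wells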
TRPM1 prom inh: inhibitors of MITF-dependent TRPM1 promoter reporter, primary screen, cell-based, SK-MEL-5, single point, luciferase; SK-MEL-5 TRPM1 promoter luciferase, 24 h; inhibition, % at 12.5 µM; actives 0.83% (n = 330,000);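 active = mean inhibition across replicates of 60% or more, whatever share of single replicates reaches that level; inconclusive = some that reach 60%, reason not given; inactive = mean inhibition across replicates below 60%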
TROY NFkB inh: inhibitors of TROY-driven NF-kB signaling, primary screen, Q293 LMP1-TROYcd cells, NF-kB luciferase, uHTS; Q293 LMP1-TROYcd NF-kB luciferase reporter, 4 h; inhibition, % at 10 µM; actives 0.98% (n = 360,000); AID 1347056, 2019;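 active = compounds whose plate-normalised and pattern-corrected inhibition of the luciferase reporter signal at the single screening dose is 50% or more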
LGR2 antag: inhibitors of bursicon-induced LGR2 CRE-luciferase signal, primary screen, cell-based, HEK293, CRE-luciferase reporter, bursicon stimulation | Drosophila bursicon receptor LGR2 (rickets) | bursicon-stimulated, 4 h | inhibition, % at 9.99 µM | actives 0.35% (n = 380,000);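 active = drop in luminescence signal, shown as inhibition above about 50% in the replicate tests, limit read from the data, passing the limit was not always enough; inconclusive = probably only some replicates passing the limit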;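 also: agonist challenge used bursicon conditioned medium at about half maximal strength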
TWEAK-Fn14 inh: inhibitors of TWEAK-Fn14 signaling, primary screen, luciferase reporter cells, uHTS; TWEAK-stimulated Fn14 reporter cells, luciferase luminescence, 8 h; inhibition, % at 10 µM; actives 2% (n = 360,000); in the data active = inhibition above about 50%
LMP1 NFkB inh: EBV LMP1-driven NF-kappaB luciferase reporter inhibitors, primary screen, cell-based, luminescence, single point; actives 0.69% (n = 350,000); inhibition, % at 12.5 µM; LMP1-induced NF-kappaB luciferase reporter cells; in the data active = inhibition above about 41%; inconclusive = no clear call, values can overlap the other calls;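 also: 0% = neutral control wells and 100% = reference inhibitor control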
* marks the source's active call; other numbers are inactive results; ? = inconclusive; . = no result shown. This is a sample that favours compounds with a hit; in the whole collection about 3% have one here.

SMILES	MITF TRPM1 HTS	TRPM1 prom inh	TROY NFkB inh	LGR2 antag	TWEAK-Fn14 inh	LMP1 NFkB inh
CCOc1ccc(-c2ccc(SCC)nn2)cc1	25	-29	-8	59*	64*	-9
C/C(NC(=O)c1cccc(F)c1)=C1/C(=O)C[C@@H]2[C@H]1C2(C)C	109*	-110	-46	-47	-6	-23
CCCC(=O)NCCCc1nc2ccccc2[nH]1	-3	9	-12	5	3	87*
Cc1ccc(/C=N/NC(=O)c2n[nH]c3c2CCCC3)cc1	.	.	-18	-21	-9	.
CN(C)c1ccc2c(=O)c3ccccc3oc2n1	.	.	-27	5	55*	.
O=C(C[C@@H]1C[C@H]2c3cc(NC(=O)c4ccc5c(c4)OCO5)ccc3O[C@H]2[C@@H](CO)O1)NCc1cccc(F)c1	.	.	.	-6	.	.
CCC(=O)Nc1nnc(C)s1	-3	3	.	.	58*	3
CCNS(=O)(=O)c1ccc(NC(=O)Cn2nc(C(F)(F)F)cc2C)cc1	-4	3	.	.	87*	7
COc1ccc(NC(=O)N2C3CCCC2CC(NC(=O)C2CC2)C3)cc1 (stereo not given)	.	0	-2	1	77*	-5
CCC(=O)N1CC2(C1)[C@H](c1ccccc1)[C@@H](CO)N2CC1CCCC1	.	.	.	-14	.	.
c1ccc(-c2cc(-c3nc(-c4ccccn4)no3)c3ccccc3n2)cc1	9	-10	-4	.	22	12
CCN1C/C(=C/c2ccc(N3CCOCC3)cc2)C(=O)/C(=C/c2ccc(N3CCOCC3)cc2)C1	-92	93*	8	41	17	-69
COc1ccc(/C=N/NC(=O)c2cccnc2)cc1CSc1nc2ccccc2s1	-22	21	50*	18	52*	7
C[C@H]1CCCCO[C@H](CN(C)C(=O)C2CCCCC2)[C@@H](C)CN([C@@H](C)CO)C(=O)c2cc(NS(=O)(=O)c3cn(C)cn3)ccc2O1	.	.	.	3	.	.
CC(C)OC(=O)c1sc2nc(-c3ccccc3)ccc2c1N	-5	5	80*	-63	91*	-62
COc1ccccc1NC(=O)N1C[C@@H](O)COC[C@H]2O[C@H](CC(=O)NCCc3ccccc3)CC[C@@H]21	.	.	.	11	.	.
Cc1ccc(C)c(Cn2c(O)c(N=NC(=S)Nc3ccccc3F)c3ccccc32)c1	-11	21	14	41	3	45*
CCSCc1nnc(SCC(=O)c2ccc(OC)cc2)n1C	-13	13	.	.	84*	-4
Cc1cc(C)c2c(N)c(C(=O)Nc3ncc(C)s3)sc2n1	-87	88*	5	.	79*	77*
CC(=O)Nc1nc(-c2ccc3c(c2)CC(C)N3C(=O)C2CC2)c(C)s1 (stereo not given)	7	-7	-1	-7	12	79*
C[C@H](CO)N1C[C@H](C)[C@H](CN(C)Cc2ccc(F)cc2)Oc2ncc(C3=CCCC3)cc2C1=O	.	.	.	6	.	.
CC1(C)Cc2c(c(=S)nc(-c3ccccc3)n2CCOCCO)CO1	11	-7	.	.	55*	-3
CN(C)C(=O)/C(C#N)=C\c1cc(Br)c(Sc2ccc(Cl)cc2)o1	-15	16	31	.	88*	18
C[C@@H]1CCCCO[C@H](CN(C)Cc2ccccc2)[C@H](C)CN([C@H](C)CO)C(=O)c2cc(NC(=O)C3CCCCC3)ccc2O1	.	.	.	3	.	.
O=C1OC(Nc2nc(-c3ccc(F)cc3)cs2)c2ccccc21 (stereo not given)	8	-8	-9	17	59*	22
SMILES	MITF TRPM1 HTS	TRPM1 prom inh	TROY NFkB inh	LGR2 antag	TWEAK-Fn14 inh	LMP1 NFkB inh
COc1cc(CN2CC3(CN(C)C3)c3c([nH]c4cc(OC)ccc34)[C@@H]2CO)cc(OC)c1	.	.	.	16	.	.
CCN1CCN(c2cc(C)c3cc(NC(=O)CCC(=O)Nc4ccc(OC)cc4OC)ccc3n2)CC1	3	1	-11	11	4	-11
Cn1c(=O)c([N+](=O)[O-])c(NCCCn2ccnc2)c2ccccc21	.	2	2	16	7	-11
COc1ccc(S(=O)(=O)Nc2ccc3c(c2)OC[C@@H](C)N(C)C[C@@H](C)[C@H](OC)CN(C)C3=O)cc1	.	.	.	-4	.	.
Cc1cccnc1NC(=S)Nc1ncccc1C	101*	-88	-63	-71	-2	-16
COc1ccc2cc(C[C@@H]3CC[C@@H](CO)O3)ccc2c1	118*	-120	-46	-66	-28	-15
COc1cc2c3nnc(-c4ccccc4)c-3cn(Cc3ccc(F)cc3)c2cc1OC	-25	27	-6	.	-36	0
COc1cc(C)ccc1OCCCOc1ccccc1Cl	126*	-121	-14	.	-42	-38
O=C(O)c1ccccc1-c1ccc(/C=c2\sc3nc4cc(Br)cnc4n3c2=O)o1	-15	18	19	.	75*	-10
CCOn1c(=O)c(C)[n+]([O-])c2ccccc21	-11	11	.	.	85*	-5
CC(C)NC(=O)N1[C@H](CO)[C@@H](c2ccccc2)C12CN(C(=O)Cc1ccccc1)C2	.	.	.	6	.	.
CCCn1c(C(C)Nc2nc(-c3ccc(C)cc3)cs2)nc2cc(Cl)c(Cl)cc21 (stereo not given)	-20	19	1	-15	6	-5
C[C@@H]1CN([C@H](C)CO)C(=O)c2cccc(NC(=O)C3CCOCC3)c2O[C@@H]1CN(C)S(C)(=O)=O	.	.	.	0	.	.
CNC(=O)/C(=C\c1cccc(Oc2ccccc2)c1)NC(=O)c1ccccc1	-7	8	-20	12	-3	2
Oc1cccc2ccc(/C=C/c3ccccc3Cl)nc12	4	-6	74*	-45	95*	7
Cc1cccc(N2CCN(C3=NC(=O)/C(=C\c4cn[nH]c4-c4ccccc4)S3)CC2)c1	11	-10	14	8	12	12
O=C(C[C@H]1CC[C@H]2[C@@H](COC[C@@H](O)CN2Cc2nccs2)O1)NCc1ccccc1F	.	.	.	30	.	.
CN1C(=O)c2cc(NC(=O)Nc3ccccc3F)ccc2OC[C@@H]2O[C@H](CC(=O)O)CC[C@H]21	.	.	.	7	.	.
Nc1ncnc(Sc2ccccc2)c1[N+](=O)[O-]	11	-6	22	.	57*	24
COc1cccc(-c2ccc([C@H]3[C@@H](CO)N4C(=O)CN(C(=O)C5CCC5)C[C@@H]34)cc2)c1	.	.	.	1	.	.
O=C(CSCc1cccc(Br)c1)N=Nc1c(O)[nH]c2ccccc12	.	13	7	.	-15	-16
Cc1ccc(C#N)c(SCc2nnc(-c3ccc(Cl)cc3)o2)n1	-44	46	87*	66*	98*	15

Assay outcomes as filed in PubChem BioAssay.
